We go through 12 molecules from PubChem BioAssay (NCATS).

A number with no mark means an inactive call. Results filed as inconclusive are left out. The source made the active and inactive calls. Unless noted, calls follow the shape of the dose curve; as a rule, active = well fitted curve in either direction with a large enough effect (not every such curve was filed as active); inconclusive = small, poorly fitted or top-dose-only effect, or another doubt; inactive = flat fitted curve, though single readings scatter. Bounds are passed on as bounds.

Assay [1] addresses Cytochrome P450 1A2 (Homo sapiens) (UniProt P05177). Briefly: p450-cyp1a2 (AID 410; calls by dose curve; also: potency is read from the fitted curve at half-maximal effect). The method in brief:
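O-Demethylation of luciferin 6' methyl ether by human CYP1A2 is monitored as luciferase luminescence. Substrate sits at Km (100uM); enzyme is 20nM. Values are scaled to 57 uM furafylline as maximal inhibition.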

Assay [2] addresses Glucocorticoid receptor (Homo sapiens) (UniProt P04150). Kind of assay: GR-GFP Redistribution (AID 450;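 active = compounds whose dose series gives a full or clear partial fitted curve of increased nuclear translocation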; also: potency is read from the fitted curve at half-maximal effect). The note with it: U2OS GR-GFP nuclear translocation, laser cytometry, 2 h.
Assay [3] has the same target. Briefly: GR-EFC Redistribution (AID 451; calls by dose curve; also: potency is read from the fitted curve at half-maximal effect). The note with it: CHO-K1 GR-EFC translocation, beta-gal luminescence, 2 h. The procedure, abridged: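 CHO-K1 cells stably expressing nuclear-localized β-gal enzyme acceptor and GR fused C-terminally to the enzyme donor fragment; ligand-driven nuclear translocation restores β-gal by complementation. Compounds titrated up to 46 uM final, 2 h at 37 °C; luminescence read.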

In assay [4] the target is Mitogen-activated protein kinase 10 (Mus musculus) (UniProt Q61831). Kind of assay: JNK3 AlphaScreen Assay (AID 530).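 Also: kinase came from lysate of stimulated human HepG2 cells; signal reports phosphorylation of biotinylated GST-cJun 1-79 at Ser73 with 10 µM ATP; % is scaled to controls: 0 for no effect and ±100 for the full control effect.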 The method in brief: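 Phosphorylation of biotinylated GST-cJun(1-79) at Ser73 is measured by AlphaScreen proximity luminescence. Enzyme is JNK3 in HepG2 lysates activated with interleukin-1beta and tumor necrosis factor alpha; ATP is 10 uM final.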
In assay [5] the target is 3',5'-cyclic-AMP phosphodiesterase 4B (Homo sapiens) (UniProt Q07343). Briefly: qHTS Assay for Inhibitors of PDE-IV (AID 607; active = well fitted activation curve with a large enough effect in the main read-out, with a control signal flat, not every such curve was filed as active; also: % of control where 0% means no effect). The procedure, abridged: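 Cell-based read-out of cAMP via a modified cyclic nucleotide-gated channel and membrane potential dye (535/590 nm) in HEK293 cells expressing PDE4 endogenously. Compounds tested up to 22.9 uM final; 100 uM RO 20-1724 reference.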

For assay [6], the target named is Cytochrome P450 2C9 (Homo sapiens) (UniProt P11712). Briefly: qHTS Assay for Inhibitors and Substrates of Cytochrome P450 2C9 (AID 883; active = well fitted curve in the direction sought with a large enough effect; an effect the other way counts as inactive or inconclusive; also: % is scaled to controls: 0 for no effect and ±100 for the full control effect; nearly all actives have a fitted effect of over 60% in size). The procedure, abridged:
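Human CYP2C9 (10nM) hydroxylated Luciferin-H (100uM, at its KM) to luciferin in 25mM KPO4. Compound was preincubated 10 min at 37C, then NADPH regeneration started a 60 min reaction at 37C. Luminescence was read after detection reagent, normalized to 57uM sulphaphenazole.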
(Quantitative high-throughput screening tests each substance at several concentrations.)

Assay [7] in a line: AP1 Signaling Pathway (AID 357). Also: % is scaled to controls: 0 for no effect and ±100 for the full control effect. The note with it: ME-180 AP-1-bla reporter, EGF-induced, beta-lactamase ratio, 5 h; at 17.2 µM (top of the series) unless noted. The method in brief:
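ME-180 cells with beta-lactamase reporter under AP-1 response element, stimulated with EC50 EGF; compounds tested in titration series, 5 h at 37 °C. CCF4 substrate added 2.5 h at room temperature; 460/530 nm emission ratio gave %activity and AC50.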

The nature of assay [8]: Stat Signaling Pathway (AID 446).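 Also: ME-180 cervical cancer cells given 40 pM IL-6 alongside compound; SIE-controlled beta-lactamase reporter measured as 460/530 nm FRET emission ratio; % is scaled to controls: 0 for no effect and ±100 for the full control effect.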 The procedure, abridged:
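FRET read-out (405 nm excitation, 460/530 nm emission) of a beta-lactamase reporter under a STAT-inducible element in ME-180 cervical carcinoma cells. Cells with compound receive 40 pM IL-6 for 5 h. Values are normalised to AC90 stimulation and AC90 JAK-inhibitor controls.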

Assay [9] deals with Cytochrome P450 2D6 (Homo sapiens) (UniProt P10635). Kind of assay: qHTS Assay for Inhibitors and Substrates of Cytochrome P450 2D6 (AID 891; active = well fitted curve in the direction sought with a large enough effect; an effect the other way counts as inactive or inconclusive; also: nearly all actives have a fitted effect of over 60% in size; also: potency is read from the fitted curve at half-maximal effect). The method in brief:
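Luminescent read-out of luciferin formed by 5 nM human CYP2D6 demethylating 30 uM Luciferin-ME EGE (Km level) over 60 min at room temperature after NADPH regeneration addition. Data normalized to full inhibition by 1.43 uM quinidine.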

Assay [10] addresses Cytochrome P450 2C19 (Homo sapiens) (UniProt P33261). Briefly: qHTS Assay for Inhibitors and Substrates of Cytochrome P450 2C19 (AID 899; active = well fitted curve in the direction sought with a large enough effect; an effect the other way counts as inactive or inconclusive; also: % is scaled to controls: 0 for no effect and ±100 for the full control effect; nearly all actives have a fitted effect of over 60% in size). The procedure, abridged: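 Human CYP2C19 (5nM) with Luciferin-H EGE at 10uM (its KM) in 50mM KPO4 was preincubated with compound for 10 min at 37C. NADPH regeneration started a 60 min 37C reaction. Luciferin was read by luminescence, normalized to 57uM ketoconazole.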

The target in assay [11] is Cytochrome P450 3A4 (Homo sapiens) (UniProt P08684). Briefly: qHTS Assay for Activators of Cytochrome P450 3A4 (AID 885; active = well fitted curve in the direction sought with a large enough effect; an effect the other way counts as inactive or inconclusive; also: nearly all actives have a fitted effect of over 65% in size). The method in brief:
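Luminescent readout of luciferin formed from 25 uM Luciferin-PPXE (KM level) by 20 nM CYP3A4 in 200 mM KPO4, with 60 min NADPH-driven reaction at room temperature after 10 min compound exposure. Ketoconazole (57 uM) defined 100% inhibition.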

Assay [12] deals with DNA dC->dU-editing enzyme APOBEC-3G (Homo sapiens) (UniProt Q9HC16). Kind of assay: qHTS for inhibitors of Vif-A3G interactions: Validation (AID 588379; active = well fitted curve in the direction sought with a large enough effect; an effect the other way counts as inactive or inconclusive; also: 0% is about no effect). The method in brief: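 Yellow fluorescence (Ex 488, Em 500-530) of Vif-coexpressing HeLa A3G-eYFP cells, scanned by Acumen cytometer, reports blocked A3G degradation. Cells plated at 700/well overnight at 37 deg C before compound addition, then a further overnight compound incubation at 37 deg C.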

Assay [13] addresses Guanine nucleotide-binding protein G(i) subunit alpha-1 (Homo sapiens) (UniProt P63096). Kind of assay: qHTS Assay for Inhibitors of RGS12 GoLoco Motif Activity (Green Fluorophore) (AID 879; active = well fitted curve in the direction sought with a large enough effect; an effect the other way counts as inactive or inconclusive;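 also: 0% = labeled peptide with Gαi1 and full inhibition = labeled peptide alone without protein; negative values mean loss of peptide binding seen as reduced polarization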). The method in brief: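 A drop in FITC polarization marked displacement of the FITC-tagged RGS12 GoLoco peptide (10 nM) from Gαi1 (50 nM). Compounds were incubated 10 min at room temperature in Tris pH 7.5 buffer containing 150 mM NaCl, 0.1 mM GDP and 0.05% NP40; unlabeled peptide titration served as control.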

The nature of assay [14]: qHTS Assay for Identification of Small Molecule Agonists for Thrombopoietin (TPO) Signaling Pathway (AID 917; active = well fitted curve in the direction sought with a large enough effect; an effect the other way counts as inactive or inconclusive; also: % is scaled to controls: 0 for no effect and ±100 for the full control effect). The procedure, abridged: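 First, Ba/F3 cells with human TPO receptor were held overnight without IL-3. Next, compounds and TPO (26 pM final) were added. After 24 hrs at 37 C, luciferase detection reagent was added and luminescence measured following 10 min at room temperature.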

The target of assay [15] is Pyruvate kinase (Leishmania mexicana) (UniProt Q27686). Briefly: qHTS Validation Assay for Inhibitors of Leishmania Mexicana Pyruvate Kinase (AID 945; active = well fitted curve in the direction sought with a large enough effect; an effect the other way counts as inactive or inconclusive;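 also: 0% = DMSO only neutral control wells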). The procedure, abridged: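 Eight-point qHTS titrations in triplicate, data normalized to DMSO neutral control. Reaction: 0.2 nM LmPYK E451W mutant, 0.5 mM PEP, 0.1 mM ADP, 7 mM MgCl2, pH 7.2, one hour at room temperature; luminescent ATP detection.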

The target in assay [16] is Pyruvate kinase PKM (Homo sapiens) (UniProt P14618). Briefly: qHTS Assay for Activators of Human Muscle Pyruvate Kinase (AID 954; active = well fitted curve in the direction sought with a large enough effect, not every such curve was filed as active;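 also: 0% = uninhibited enzyme and -100% = no enzyme or full thiadiazolimine inhibition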). The procedure, abridged:
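ATP production by PKM2 detected via luciferase luminescence after 1 h room-temperature reaction (0.1 nM enzyme, PEP at Km 0.5 mM, ADP 0.1 mM, pH 7.2 imidazole buffer). Inhibition scaled to no-enzyme control; activation referenced to 0.3 nM enzyme wells.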

The target of assay [17] is Alpha-galactosidase (Coffea arabica) (UniProt Q42656). Kind of assay: Counterscreen for Glucocerebrosidase Inhibitors: qHTS Assay for Coffee Bean alpha-Galactosidase at pH 4.5 (AID 957; active = well fitted curve in the direction sought with a large enough effect; an effect the other way counts as inactive or inconclusive;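 also: plate controls were enzyme alone for no effect and no enzyme for full effect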). The method in brief: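 Enzyme is added first (2 nM final), then compounds titrated from 0.7 nM to 77 uM, then 80 uM 4-methylumbelliferyl alpha-D-galactopyranoside; after 20 min at room temperature a pH 10 NaOH/glycine stop precedes fluorescence reading at 365/440 nm.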
A general note: The purpose of a counterscreen is to sort out artefacts and off-target activity.

Assay [18] deals with Alpha-galactosidase A (Homo sapiens) (UniProt P06280). Kind of assay: Counterscreen for Glucocerebrosidase Inhibitors: qHTS Assay for Human alpha-Galactosidase at pH 4.5 (AID 992; active = well fitted curve in the direction sought with a large enough effect; an effect the other way counts as inactive or inconclusive; also: 0% is about no effect). The method in brief: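 Fluorogenic 1536-well qHTS at pH 4.5 (citrate, Tween-20): 2 nM enzyme, 80 uM 4-MU-alpha-galactoside, 20 min room temperature, NaOH/glycine stop. Titration 0.7 nM to 77 uM, data normalized to no-enzyme and full-activity controls, Hill-fitted AC50.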

The target in assay [19] is alpha-glucosidase (Oryza sativa, rice) (UniProt Q653V4). Briefly: Counterscreen for Glucocerebrosidase Inhibitors: qHTS Assay for Rice alpha-Glucosidase at pH 5.0 (AID 997; active = well fitted curve in the direction sought with a large enough effect; an effect the other way counts as inactive or inconclusive;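 also: 0% = full activity with enzyme and -100% = basal without enzyme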). The procedure, abridged:
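Endpoint fluorogenic assay at pH 5.0: compounds (0.7 nM to 77 uM) titrated against 4 nM rice enzyme and 400 uM 4-MU-alpha-glucoside for 20 min at room temperature; NaOH/glycine stop, read ex 365/em 440 nm, Hill-fitted AC50.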

The nature of assay [20]: qHTS Assay for Identification of Small Molecule Agonists for Hypoxia Response Element Signaling Pathway (AID 914; active = well fitted activation curve with a large enough effect in the signal ratio, with a control signal flat, not every such curve was filed as active; the % refers to the signal ratio; also: potency is read from the fitted curve at half-maximal effect). The note with it: ME-180 (cervical carcinoma) HRE-bla reporter, beta-lactamase ratio, CoCl2, 17 h; activation: hits give high values. The method in brief: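 HRE-bla ME-180 cells with beta-lactamase reporter under hypoxia response element, compounds with EC50 CoCl2 for 17 hours at 37 C. CCF4 substrate, 460nm/530nm emission ratio gave %Activity; AC50 from titration series.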

Chain of Cytochrome P450 2C9 (Homo sapiens) (P11712 whole entry, looked up): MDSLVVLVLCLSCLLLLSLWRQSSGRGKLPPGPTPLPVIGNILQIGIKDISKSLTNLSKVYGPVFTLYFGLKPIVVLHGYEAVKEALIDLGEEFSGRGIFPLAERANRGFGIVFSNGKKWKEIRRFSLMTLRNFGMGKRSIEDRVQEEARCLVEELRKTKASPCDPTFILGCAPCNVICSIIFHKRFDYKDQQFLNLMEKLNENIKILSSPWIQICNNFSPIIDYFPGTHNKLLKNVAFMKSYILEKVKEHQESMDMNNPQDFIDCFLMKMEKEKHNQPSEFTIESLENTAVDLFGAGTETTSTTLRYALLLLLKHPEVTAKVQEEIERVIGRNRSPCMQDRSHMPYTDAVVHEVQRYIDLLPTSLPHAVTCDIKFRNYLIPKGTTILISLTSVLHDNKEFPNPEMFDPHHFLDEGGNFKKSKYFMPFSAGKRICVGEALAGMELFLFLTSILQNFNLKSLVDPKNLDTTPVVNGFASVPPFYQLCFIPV
Chain of Glucocorticoid receptor (Homo sapiens) (P04150 whole entry, looked up, the tested form may be a part): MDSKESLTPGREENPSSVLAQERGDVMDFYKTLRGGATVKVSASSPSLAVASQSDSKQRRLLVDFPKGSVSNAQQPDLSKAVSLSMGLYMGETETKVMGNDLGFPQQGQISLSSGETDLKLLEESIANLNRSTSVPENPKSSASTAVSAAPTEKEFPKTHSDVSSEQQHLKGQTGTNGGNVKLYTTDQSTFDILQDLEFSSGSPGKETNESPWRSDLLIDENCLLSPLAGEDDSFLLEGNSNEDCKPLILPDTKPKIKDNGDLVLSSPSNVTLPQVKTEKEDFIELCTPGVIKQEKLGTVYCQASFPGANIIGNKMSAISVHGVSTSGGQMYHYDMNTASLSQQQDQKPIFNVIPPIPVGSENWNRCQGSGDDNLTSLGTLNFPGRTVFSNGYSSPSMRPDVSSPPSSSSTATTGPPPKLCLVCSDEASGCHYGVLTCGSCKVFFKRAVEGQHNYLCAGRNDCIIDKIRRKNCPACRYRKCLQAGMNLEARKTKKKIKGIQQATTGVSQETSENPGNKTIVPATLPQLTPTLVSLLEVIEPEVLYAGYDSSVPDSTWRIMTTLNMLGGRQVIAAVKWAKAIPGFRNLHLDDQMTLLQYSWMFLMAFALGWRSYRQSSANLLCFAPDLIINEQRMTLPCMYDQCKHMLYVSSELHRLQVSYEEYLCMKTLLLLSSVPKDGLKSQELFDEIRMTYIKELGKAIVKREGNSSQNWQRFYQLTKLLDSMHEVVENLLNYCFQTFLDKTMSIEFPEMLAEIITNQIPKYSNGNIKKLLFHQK
Chain of Cytochrome P450 2D6 (Homo sapiens) (P10635 whole entry, looked up): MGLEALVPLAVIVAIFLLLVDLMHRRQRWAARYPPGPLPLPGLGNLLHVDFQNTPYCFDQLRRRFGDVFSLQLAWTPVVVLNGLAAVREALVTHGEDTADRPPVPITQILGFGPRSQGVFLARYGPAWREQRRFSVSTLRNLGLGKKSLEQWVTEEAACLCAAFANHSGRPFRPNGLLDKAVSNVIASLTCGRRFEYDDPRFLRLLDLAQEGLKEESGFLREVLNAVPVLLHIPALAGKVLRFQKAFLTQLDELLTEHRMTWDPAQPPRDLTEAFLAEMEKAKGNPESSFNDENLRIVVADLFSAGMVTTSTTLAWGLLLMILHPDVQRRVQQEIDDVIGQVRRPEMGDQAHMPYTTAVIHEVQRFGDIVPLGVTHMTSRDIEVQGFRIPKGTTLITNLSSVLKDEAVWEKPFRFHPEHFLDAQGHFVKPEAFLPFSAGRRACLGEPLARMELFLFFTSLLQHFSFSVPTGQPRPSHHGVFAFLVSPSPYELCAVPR
Chain of 3',5'-cyclic-AMP phosphodiesterase 4B (Homo sapiens) (Q07343 whole entry, looked up): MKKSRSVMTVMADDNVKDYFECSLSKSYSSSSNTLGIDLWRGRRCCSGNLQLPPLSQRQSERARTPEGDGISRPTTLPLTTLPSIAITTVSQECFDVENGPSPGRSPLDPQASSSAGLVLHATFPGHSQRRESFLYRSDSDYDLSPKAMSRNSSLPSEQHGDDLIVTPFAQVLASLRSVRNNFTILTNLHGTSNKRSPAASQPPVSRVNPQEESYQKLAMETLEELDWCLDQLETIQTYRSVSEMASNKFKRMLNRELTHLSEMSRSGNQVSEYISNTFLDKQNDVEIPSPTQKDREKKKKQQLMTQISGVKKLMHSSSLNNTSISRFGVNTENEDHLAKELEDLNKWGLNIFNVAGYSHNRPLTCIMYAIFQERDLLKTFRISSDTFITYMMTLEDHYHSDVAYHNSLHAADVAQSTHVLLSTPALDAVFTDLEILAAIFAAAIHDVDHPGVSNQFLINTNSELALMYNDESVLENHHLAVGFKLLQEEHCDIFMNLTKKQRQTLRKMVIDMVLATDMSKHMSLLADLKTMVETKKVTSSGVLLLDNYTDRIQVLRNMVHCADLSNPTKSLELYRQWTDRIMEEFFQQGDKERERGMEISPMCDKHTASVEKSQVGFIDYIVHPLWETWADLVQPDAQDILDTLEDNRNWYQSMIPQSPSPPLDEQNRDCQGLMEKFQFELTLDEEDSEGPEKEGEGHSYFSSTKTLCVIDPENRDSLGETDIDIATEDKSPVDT
Chain of Cytochrome P450 1A2 (Homo sapiens) (P05177 whole entry, looked up): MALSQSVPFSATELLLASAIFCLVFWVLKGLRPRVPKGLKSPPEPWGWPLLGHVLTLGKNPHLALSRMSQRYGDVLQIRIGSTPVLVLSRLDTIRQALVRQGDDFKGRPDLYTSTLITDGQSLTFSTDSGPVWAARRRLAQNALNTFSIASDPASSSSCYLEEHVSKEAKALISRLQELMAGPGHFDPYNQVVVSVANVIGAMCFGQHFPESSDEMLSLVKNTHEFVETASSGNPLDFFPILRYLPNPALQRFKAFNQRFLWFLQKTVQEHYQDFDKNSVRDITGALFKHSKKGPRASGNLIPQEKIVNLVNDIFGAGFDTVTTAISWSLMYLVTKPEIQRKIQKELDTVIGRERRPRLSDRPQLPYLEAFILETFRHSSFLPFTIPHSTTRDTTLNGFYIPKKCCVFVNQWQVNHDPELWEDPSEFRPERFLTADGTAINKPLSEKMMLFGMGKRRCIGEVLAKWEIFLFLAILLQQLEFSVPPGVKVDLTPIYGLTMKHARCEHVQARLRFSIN
Chain of Cytochrome P450 2C19 (Homo sapiens) (P33261 whole entry, looked up): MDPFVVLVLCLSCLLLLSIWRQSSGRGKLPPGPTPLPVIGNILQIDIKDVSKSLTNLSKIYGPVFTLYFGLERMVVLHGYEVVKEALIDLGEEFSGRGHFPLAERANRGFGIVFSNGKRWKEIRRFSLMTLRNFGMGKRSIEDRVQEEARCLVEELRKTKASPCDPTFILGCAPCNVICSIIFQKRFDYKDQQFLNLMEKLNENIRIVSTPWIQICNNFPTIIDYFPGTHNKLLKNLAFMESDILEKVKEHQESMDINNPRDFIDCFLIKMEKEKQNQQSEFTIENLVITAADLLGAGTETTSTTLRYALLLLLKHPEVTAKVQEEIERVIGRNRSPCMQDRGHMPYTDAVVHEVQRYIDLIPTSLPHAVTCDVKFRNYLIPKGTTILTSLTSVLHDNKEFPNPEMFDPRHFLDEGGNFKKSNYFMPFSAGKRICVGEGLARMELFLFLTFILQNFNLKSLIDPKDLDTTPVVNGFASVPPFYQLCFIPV
Chain of Pyruvate kinase (Leishmania mexicana) (Q27686 2-499 E452W): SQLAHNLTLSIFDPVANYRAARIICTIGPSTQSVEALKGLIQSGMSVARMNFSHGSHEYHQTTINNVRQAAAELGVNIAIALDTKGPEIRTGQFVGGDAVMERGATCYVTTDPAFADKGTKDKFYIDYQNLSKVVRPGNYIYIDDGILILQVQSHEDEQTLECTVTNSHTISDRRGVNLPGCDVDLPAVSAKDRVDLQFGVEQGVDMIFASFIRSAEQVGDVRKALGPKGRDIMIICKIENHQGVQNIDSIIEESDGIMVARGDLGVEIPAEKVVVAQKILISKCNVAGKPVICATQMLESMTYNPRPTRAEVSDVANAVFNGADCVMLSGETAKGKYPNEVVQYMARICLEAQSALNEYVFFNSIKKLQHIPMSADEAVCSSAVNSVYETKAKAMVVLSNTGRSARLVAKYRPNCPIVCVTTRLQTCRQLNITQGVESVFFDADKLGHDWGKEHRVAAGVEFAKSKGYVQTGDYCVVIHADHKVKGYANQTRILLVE
Chain of Pyruvate kinase PKM (Homo sapiens) (P14618 whole entry, looked up): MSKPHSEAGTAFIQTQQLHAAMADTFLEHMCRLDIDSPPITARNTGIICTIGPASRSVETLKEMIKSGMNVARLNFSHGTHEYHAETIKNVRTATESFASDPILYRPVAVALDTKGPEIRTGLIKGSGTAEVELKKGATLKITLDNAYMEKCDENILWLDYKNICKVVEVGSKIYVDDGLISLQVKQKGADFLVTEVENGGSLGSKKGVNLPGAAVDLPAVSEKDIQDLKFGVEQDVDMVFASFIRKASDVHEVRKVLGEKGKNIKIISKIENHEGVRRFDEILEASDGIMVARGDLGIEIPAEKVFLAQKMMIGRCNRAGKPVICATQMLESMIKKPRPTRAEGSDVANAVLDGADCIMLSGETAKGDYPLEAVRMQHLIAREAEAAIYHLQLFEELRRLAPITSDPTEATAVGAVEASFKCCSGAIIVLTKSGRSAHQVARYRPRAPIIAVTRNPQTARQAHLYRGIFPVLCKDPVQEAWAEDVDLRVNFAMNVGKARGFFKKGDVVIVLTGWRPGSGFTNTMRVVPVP
Chain of Alpha-galactosidase A (Homo sapiens) (P06280 whole entry, looked up): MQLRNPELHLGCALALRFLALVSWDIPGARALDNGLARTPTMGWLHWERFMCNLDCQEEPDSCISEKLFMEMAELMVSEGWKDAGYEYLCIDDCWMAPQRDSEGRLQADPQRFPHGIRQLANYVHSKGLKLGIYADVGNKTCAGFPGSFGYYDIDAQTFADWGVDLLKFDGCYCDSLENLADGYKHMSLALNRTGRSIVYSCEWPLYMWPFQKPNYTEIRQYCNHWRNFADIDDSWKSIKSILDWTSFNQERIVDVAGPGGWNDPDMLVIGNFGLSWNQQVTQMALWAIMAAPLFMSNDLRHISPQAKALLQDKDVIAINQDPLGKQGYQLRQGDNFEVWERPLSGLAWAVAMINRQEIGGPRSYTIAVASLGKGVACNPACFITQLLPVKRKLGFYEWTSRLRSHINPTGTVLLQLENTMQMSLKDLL

Turning to `O=c1cccc2n1C[C@@H]1C[C@H]2CN2CCCC[C@H]12`, the values for the Potency in [1], in [2] and in assay [3] were 1.26 µM (active), over 46 µM and over 46 µM, respectively. In addition, the call in [4] and in assay [5] was inactive. The Potency result in assay [6] is “inactive”.
As to `CCc1nc(N2CCNCC2)c(C#N)c2c1CSC(C)(C)C2`, the activity change, negative = inhibition in assay [7] was -1.4%. Besides, in assay [8], the call was inactive. Besides, in assay [2], the Potency is over 20.6 µM.
In the case of `CCN1C[C@@]2(COC(=O)c3ccccc3N3C(=O)C[C@H](C)C3=O)CC[C@H](OC)[C@@]34[C@@H]5CC6[C@@H](OC)C[C@@](O)([C@H]5[C@H]6OC)C(O)([C@@H]13)[C@@H](OC)[C@H]24`, the Potency entry in [1], in assay [6], in assay [9] and in assay [10] was “inactive” in each case. For the same molecule, the Potency in [2] and in [3] was over 46 µM each time. Moreover, the result in assay [4] and in [5] was inactive.
For the molecule `COc1cc2c(cc1O)-c1c(O)c(OC)cc3c1[C@H](C2)N(C)CC3`, the Potency in [1] was 3.16 µM (active); in [2], over 46 µM; in assay [3], over 46 µM; in assay [9], 2.51 µM (active). Further, the molecule was called inactive in assay [4] and in assay [12]. Besides, the Potency entry in assay [11] is “inactive”.
`C[C@@H]1O[C@@H](O[C@H]2C[C@@H](O)[C@]3(CO)[C@@H]4[C@@H](O)C[C@]5(C)[C@H]([C@@H]6COC(=O)C6)CC[C@@]5(O)[C@H]4CC[C@@]3(O)C2)[C@H](O)[C@H](O)[C@@H]1O`: the Potency entry in [1], in [13] and in [15] was “inactive” throughout. For the same molecule, the result in [8], in assay [5], in assay [14], in assay [16], in assay [17] and in assay [18] was inactive. Besides, the molecule was called inactive in assay [19]. Besides, the Potency in assay [2] and in [3] was over 46 µM in each case.
Turning to `Nc1c(C(=O)NCc2ccco2)c2nc3ccccc3nc2n1CCN1CCCCC1`, the activity change, negative = inhibition in assay [7] was 29.1%. The Potency in assay [2] is over 20.6 µM; in [20], 7.94 µM (active).
For the molecule `Cc1c(N=Cc2c(O)n(CCc3ccccc3)c(=O)[nH]c2=O)c(=O)n(-c2ccccc2)n1C`, the activity change, negative = inhibition in assay [7] is -11.1%. In addition, the call in assay [8] was inactive. In assay [2], the Potency is over 20.6 µM.
Turning to `CC1=C2[C@@H]3OC(=O)[C@H](C)[C@H]3CC[C@@]2(C)C=CC1=O`, the Potency is 31.6 µM (active) in assay [1], over 46 µM in assay [2] and over 46 µM in [3]. Besides, the molecule was classed as inactive in assay [4] and in assay [5]. Further, the Potency result in [6], in assay [9] and in assay [10] was “inactive” each time.
For the molecule `O=C(COc1ccc2ccccc2c1)N1CCN(C2CCN(Cc3ccccc3)CC2)CC1`, in assay [7], the activity change, negative = inhibition was 9.29%. Further, in [8], the outcome was inactive. Besides, the Potency in assay [2] is over 20.6 µM.
In the case of `CCCCc1nc(N2CCNCC2)c(C#N)c2c1CSC(C)(C)C2`, in assay [7], the activity change, negative = inhibition was 3.85%. Besides, the outcome in [8] was inactive. The Potency in assay [2] was over 20.6 µM.
`C[C@H]1CCC/C=C/C2C[C@H](O)CC2[C@H](O)/C=C/C(=O)O1` (some centres not stated): the activity change, negative = inhibition in assay [7] was 5.62%. Also, the call in assay [8] was inactive. Besides, the Potency in assay [2] is over 20.6 µM.
Turning to `Cn1c(O)c(C=NC2CCN(Cc3ccccc3)CC2)c(=O)n(C)c1=O`, the activity change, negative = inhibition in assay [7] is -11.6%. Further, the outcome in [8] was inactive. Moreover, in [2], the Potency is over 20.6 µM.
